Measured values: PubChem BioAssay (NCI)
This is part of a sample that, as a whole, favours compounds with a hit. Of some 83,000 tested, about 20% had one in any assay.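 The endpoint reported here, percent growth, reads 100 for growth as untreated, 0 for no net growth and -100 for all cells dead.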 Calls of active or inactive are those of the source. The calls were made as follows: active = growth percent below 10; inactive = the rest.

Columns and labels:
Test in all cases: NCI-60 one-dose screen, 48 h (100 = growth as untreated, 0 = no growth, -100 = all killed)
Settings in all cases: 10 µM unless noted
NCI-H23 lung = system: NCI-H23 lung
NCI-H226 lung = system: NCI-H226 lung
NCI-H322M lung = system: NCI-H322M lung
HOP-62 NSCLC = system: HOP-62 NSCLC
NCI-H460 lung = system: NCI-H460 lung
NCI-H522 lung = system: NCI-H522 lung
A549/ATCC NSCLC = system: A549/ATCC NSCLC
786-0 renal = system: 786-0 renal
COLO 205 colon = system: COLO 205 colon
DU-145 prostate = system: DU-145 prostate
K-562 leukemia = system: K-562 leukemia
MALME-3M melanoma = system: MALME-3M melanoma
MDA-MB-231 breast = system: MDA-MB-231 breast
RXF 393 renal = system: RXF 393 renal
SF-268 CNS = system: SF-268 CNS
SF-295 CNS = system: SF-295 CNS
SF-539 CNS = system: SF-539 CNS
UACC-257 melanoma = system: UACC-257 melanoma
M14 melanoma = system: M14 melanoma

Measured: growth

Brc1ccsc1Br
inactive: NCI-H23 lung 107% | NCI-H226 lung 104% | NCI-H322M lung 125% | HOP-62 NSCLC 93.4% | NCI-H460 lung 111% | NCI-H522 lung 95.9% | A549/ATCC NSCLC 105% | 786-0 renal 108% | COLO 205 colon 103% | DU-145 prostate 126% | K-562 leukemia 108% | MALME-3M melanoma 114% | MDA-MB-231 breast 116% | RXF 393 renal 117% | SF-268 CNS 113% | SF-295 CNS 126% | SF-539 CNS 106% | UACC-257 melanoma 111% | M14 melanoma 106%

C=CCN1C(=O)/C(=c2\sc3n(c2=O)C2C(NN=3)N(CC)C(=O)N2CC)c2ccccc21 (centres undefined)
active: NCI-H460 lung 9.1% | NCI-H522 lung -15.9% | COLO 205 colon -14.2% | RXF 393 renal 7.25% | SF-539 CNS 4.08%
inactive: NCI-H23 lung 26.7% | NCI-H226 lung 62.7% | NCI-H322M lung 49.4% | HOP-62 NSCLC 32.4% | A549/ATCC NSCLC 23.9% | 786-0 renal 32.3% | DU-145 prostate 17% | K-562 leukemia 10% | MALME-3M melanoma 66% | MDA-MB-231 breast 47.1% | SF-268 CNS 47.3% | SF-295 CNS 12.9% | UACC-257 melanoma 63.3% | M14 melanoma 14.4%

NS(=O)(=O)c1ccc(CCn2c(SCC(=O)N/N=C/c3cc4ccccc4[nH]3)nc3ccccc3c2=O)cc1
inactive: NCI-H23 lung 58.8% | NCI-H226 lung 76.6% | NCI-H322M lung 83.7% | HOP-62 NSCLC 68.7% | NCI-H460 lung 30.4% | NCI-H522 lung 19.5% | A549/ATCC NSCLC 84.3% | 786-0 renal 78.9% | COLO 205 colon 74.4% | DU-145 prostate 64.8% | K-562 leukemia 27.5% | MALME-3M melanoma 38.8% | MDA-MB-231 breast 61.7% | RXF 393 renal 91% | SF-268 CNS 89.2% | SF-295 CNS 90.9% | SF-539 CNS 82.8% | UACC-257 melanoma 82.6% | M14 melanoma 74%

CN1C2CCC1/C(=C\c1ccc(F)cc1)C(=O)/C2=C/c1ccc(F)cc1
active: DU-145 prostate 9.38%
inactive: NCI-H23 lung 47.9% | NCI-H226 lung 55.6% | NCI-H322M lung 50.3% | HOP-62 NSCLC 76.7% | NCI-H460 lung 14.1% | NCI-H522 lung 34.4% | A549/ATCC NSCLC 36.6% | 786-0 renal 43.8% | COLO 205 colon 14.8% | K-562 leukemia 16.2% | MALME-3M melanoma 61.7% | MDA-MB-231 breast 53.7% | RXF 393 renal 66.2% | SF-268 CNS 63% | SF-295 CNS 72% | SF-539 CNS 73.6% | UACC-257 melanoma 25.8% | M14 melanoma 41.2%

COc1cc(C2CC(c3ccc(Cl)cc3)=NN2C=O)ccc1Oc1ccnc2cc(Cl)ccc12 (centres undefined)
inactive: NCI-H23 lung 65.2% | NCI-H226 lung 51.4% | NCI-H322M lung 88.2% | HOP-62 NSCLC 53.1% | NCI-H460 lung 65.2% | NCI-H522 lung 47.2% | A549/ATCC NSCLC 59.1% | 786-0 renal 78.6% | COLO 205 colon 94.5% | DU-145 prostate 85.7% | K-562 leukemia 72.5% | MALME-3M melanoma 64% | MDA-MB-231 breast 56.9% | RXF 393 renal 64.2% | SF-268 CNS 68.6% | SF-295 CNS 66.2% | SF-539 CNS 66.2% | UACC-257 melanoma 66.8% | M14 melanoma 92.4%

N/N=C(\C(=N\N)c1ccccc1)c1ccccc1
inactive: NCI-H23 lung 98.8% | NCI-H226 lung 88.2% | NCI-H322M lung 94.6% | HOP-62 NSCLC 91.7% | NCI-H460 lung 108% | NCI-H522 lung 86.6% | A549/ATCC NSCLC 101% | 786-0 renal 97.6% | COLO 205 colon 108% | DU-145 prostate 113% | K-562 leukemia 111% | MALME-3M melanoma 88% | MDA-MB-231 breast 111% | RXF 393 renal 118% | SF-268 CNS 103% | SF-295 CNS 105% | SF-539 CNS 103% | UACC-257 melanoma 107% | M14 melanoma 96.6%

COc1cc(Cl)cc(-c2nn(C(=O)NCCN3CCOCC3)cc2-c2ccncc2)c1
inactive: NCI-H23 lung 84.9% | NCI-H226 lung 99.7% | NCI-H322M lung 104% | HOP-62 NSCLC 56.7% | NCI-H460 lung 56.1% | NCI-H522 lung 18.3% | A549/ATCC NSCLC 60.7% | 786-0 renal 61.8% | COLO 205 colon 42.3% | DU-145 prostate 86.1% | K-562 leukemia 28.1% | MALME-3M melanoma 70.2% | MDA-MB-231 breast 82.1% | RXF 393 renal 76.3% | SF-268 CNS 80.9% | SF-295 CNS 52.7% | SF-539 CNS 68.4% | UACC-257 melanoma 81.7% | M14 melanoma 62%

O=C(CCl)N1c2ccccc2Oc2ccc3ccccc3c21
inactive: NCI-H322M lung 91.4% | A549/ATCC NSCLC 30%
active: NCI-H23 lung -48.4% | NCI-H226 lung 3.48% | HOP-62 NSCLC -16.6% | NCI-H460 lung 2.15% | NCI-H522 lung -83.1% | 786-0 renal -89.4% | COLO 205 colon -94.2% | DU-145 prostate -7.27% | K-562 leukemia 2.96% | MALME-3M melanoma -49% | MDA-MB-231 breast -26.8% | RXF 393 renal -83.7% | SF-268 CNS -39.3% | SF-295 CNS -15.8% | SF-539 CNS -80.1% | UACC-257 melanoma 8.99% | M14 melanoma -70%

CCCCSc1ncnc2c1ncn2C1CCCCO1 (centres undefined)
inactive: NCI-H23 lung 106% | NCI-H226 lung 107% | NCI-H322M lung 114% | HOP-62 NSCLC 105% | NCI-H460 lung 111% | NCI-H522 lung 106% | A549/ATCC NSCLC 105% | 786-0 renal 97.9% | COLO 205 colon 108% | DU-145 prostate 121% | K-562 leukemia 97% | MALME-3M melanoma 115% | MDA-MB-231 breast 110% | RXF 393 renal 120% | SF-268 CNS 106% | SF-295 CNS 111% | SF-539 CNS 104% | UACC-257 melanoma 108% | M14 melanoma 103%

CCN1C(=O)/C(=C/N2N=C(c3ccc(Cl)cc3)CC2c2ccc(OC)cc2)SC1=S (centres undefined)
inactive: NCI-H23 lung 98.3% | NCI-H226 lung 93% | NCI-H322M lung 89% | HOP-62 NSCLC 96% | NCI-H460 lung 99.7% | NCI-H522 lung 70.4% | A549/ATCC NSCLC 74.3% | 786-0 renal 76.4% | COLO 205 colon 99.7% | DU-145 prostate 108% | K-562 leukemia 77.8% | MALME-3M melanoma 108% | MDA-MB-231 breast 87.2% | RXF 393 renal 91.9% | SF-268 CNS 95.2% | SF-295 CNS 89.6% | SF-539 CNS 88% | UACC-257 melanoma 89.3% | M14 melanoma 92.3%

O=C(CCl)Nc1cc(O)c2c(c1)C(=O)c1cccc(O)c1C2=O
inactive: NCI-H322M lung 59% | A549/ATCC NSCLC 91% | SF-295 CNS 61.7%
active: NCI-H23 lung -45% | NCI-H226 lung -20.6% | HOP-62 NSCLC -100% | NCI-H460 lung -43.5% | NCI-H522 lung -89% | 786-0 renal -71.5% | COLO 205 colon -81.5% | DU-145 prostate -82.5% | K-562 leukemia -46.2% | MALME-3M melanoma -72.9% | MDA-MB-231 breast -27.7% | RXF 393 renal -67.1% | SF-268 CNS -49.5% | SF-539 CNS -32.3% | UACC-257 melanoma 5.96% | M14 melanoma -33.2%

O=C(O)c1cc2cc(OCc3ccccc3)ccc2[nH]1
active: MALME-3M melanoma -20.3%
inactive: NCI-H23 lung 103% | NCI-H226 lung 107% | NCI-H322M lung 99% | HOP-62 NSCLC 93.8% | NCI-H460 lung 98.4% | NCI-H522 lung 90.3% | A549/ATCC NSCLC 90.9% | 786-0 renal 115% | COLO 205 colon 93.7% | DU-145 prostate 114% | K-562 leukemia 112% | MDA-MB-231 breast 99.1% | RXF 393 renal 111% | SF-268 CNS 99.9% | SF-295 CNS 108% | SF-539 CNS 87.5% | UACC-257 melanoma 48% | M14 melanoma 106%

COc1ccccc1/C=N\Nc1ccc([N+](=O)[O-])cn1
inactive: NCI-H23 lung 101% | NCI-H226 lung 98.7% | NCI-H322M lung 107% | HOP-62 NSCLC 106% | NCI-H460 lung 123% | NCI-H522 lung 101% | A549/ATCC NSCLC 105% | 786-0 renal 105% | COLO 205 colon 102% | DU-145 prostate 114% | K-562 leukemia 112% | MALME-3M melanoma 117% | MDA-MB-231 breast 103% | RXF 393 renal 115% | SF-268 CNS 105% | SF-295 CNS 96.3% | SF-539 CNS 98.7% | UACC-257 melanoma 108% | M14 melanoma 94.4%

CN(C)c1ccc(C2(Cl)c3ccccc3N(C)c3ccccc32)cc1
inactive: NCI-H23 lung 44.2% | NCI-H226 lung 69.1% | NCI-H322M lung 75.9% | HOP-62 NSCLC 29.9% | NCI-H460 lung 36.9% | NCI-H522 lung 19% | A549/ATCC NSCLC 60% | 786-0 renal 62.1% | COLO 205 colon 43.1% | DU-145 prostate 50.5% | K-562 leukemia 51% | MALME-3M melanoma 48.5% | MDA-MB-231 breast 69.1% | RXF 393 renal 74% | SF-268 CNS 18.2% | SF-295 CNS 66.3% | SF-539 CNS 86.9% | UACC-257 melanoma 54.4% | M14 melanoma 53.4%

N=C(N)c1ccc(NCCNc2ccc(C(=N)N)cc2)cc1
inactive: NCI-H23 lung 85.9% | NCI-H226 lung 62.6% | NCI-H322M lung 95.5% | HOP-62 NSCLC 121% | NCI-H460 lung 50.3% | NCI-H522 lung 92.9% | A549/ATCC NSCLC 42.2% | 786-0 renal 117% | COLO 205 colon 142% | DU-145 prostate 106% | K-562 leukemia 82.1% | MALME-3M melanoma 100% | MDA-MB-231 breast 87.3% | RXF 393 renal 98.3% | SF-268 CNS 113% | SF-295 CNS 66.3% | SF-539 CNS 84.7% | UACC-257 melanoma 62.3% | M14 melanoma 125%

Nc1cc(C(=O)O)cc(C(=O)O)c1
inactive: NCI-H23 lung 108% | NCI-H226 lung 108% | NCI-H322M lung 102% | HOP-62 NSCLC 98.1% | NCI-H460 lung 112% | NCI-H522 lung 91% | A549/ATCC NSCLC 108% | 786-0 renal 96.8% | COLO 205 colon 99% | DU-145 prostate 145% | K-562 leukemia 96.6% | MALME-3M melanoma 92.8% | MDA-MB-231 breast 102% | RXF 393 renal 128% | SF-268 CNS 115% | SF-295 CNS 113% | SF-539 CNS 103% | UACC-257 melanoma 110% | M14 melanoma 98.9%
